About 79,000 compounds went through this panel and 15% of them were active in at least one assay; those are over-represented in the sample as a whole. Activity calls are given as the source filed them. Rule as the data show it: active = growth inhibition above about 70%; inactive = the rest.
Tests used:
[1] = NCI Yeast Anticancer Drug Screen. Data for the rad52 strain (AID 147);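 also: 0% = growth of vehicle-treated control cultures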; conditions: S. cerevisiae rad52 mutant growth inhibition, stronger effect = higher value
Method in brief: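 Growth of repair-deficient yeast cells was compared between compound-treated and vehicle-treated cultures to give percent inhibition.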

[2] = NCI Yeast Anticancer Drug Screen. Data for the wt1 strain (AID 149);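 also: 0% = growth of vehicle-treated wt1 cultures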; conditions: S. cerevisiae wt1 strain (SPY 50644) growth inhibition, stronger effect = higher value
Method in brief: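 Yeast wt1 strain exposed to compounds; growth inhibition measured relative to vehicle-treated controls.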

[3] = NCI Yeast Anticancer Drug Screen. Data for the rad50EPP+ strain (AID 151);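 also: 0% = growth of vehicle-treated control cultures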; conditions: S. cerevisiae rad50 mutant strain, stronger effect = higher value
Method in brief: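 Measured: growth inhibition of rad50EPP+ yeast. Reference: vehicle-treated controls. Screen uses strains with defined genetic alterations in DNA damage repair or cell cycle control.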

[4] = NCI Yeast Anticancer Drug Screen. Data for the rad50 strain (AID 155);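 also: 0% = growth of vehicle-only cultures of the same strain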; conditions: S. cerevisiae rad50 strain growth inhibition, stronger effect = higher value
Method in brief: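 Yeast carrying a defined DNA repair defect were exposed to test compounds, and growth was compared with vehicle-treated controls to give percent inhibition.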

[5] = NCI Yeast Anticancer Drug Screen. Data for the mec2-1 strain (AID 157); conditions: S. cerevisiae mec2-1 strain, stronger effect = higher value
Method in brief: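 Compounds were applied to mec2-1 yeast cells. Their growth was then compared with that of vehicle-treated cultures to give growth inhibition.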

[6] = NCI Yeast Anticancer Drug Screen. Data for the rad14 strain (AID 159);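 also: 0% = growth of vehicle-treated control cultures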; conditions: S. cerevisiae rad14 strain growth inhibition, stronger effect = higher value
Method in brief: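 Yeast cells carrying a defined DNA-repair defect were exposed to compounds, and growth inhibition was calculated relative to vehicle-treated control cultures.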

[7] = NCI Yeast Anticancer Drug Screen. Data for the sgs1 mgt1 strain (AID 161);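 also: 0% = growth of cultures given vehicle only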; conditions: S. cerevisiae sgs1 mgt1 strain, stronger effect = higher value
Method in brief: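 Percent growth inhibition was derived by comparing compound-exposed mutant yeast with vehicle-exposed cultures. The strain carries alterations in DNA damage repair.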

[8] = NCI Yeast Anticancer Drug Screen. Data for the CLN2oe strain (AID 163);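 also: 0% = growth of vehicle-only control cultures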; conditions: S. cerevisiae CLN2oe strain, stronger effect = higher value
Method in brief: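 Cells of an engineered yeast line with disturbed cell-cycle regulation are treated with compound. Inhibition of growth is then calculated relative to the vehicle-treated reference.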

[9] = NCI Yeast Anticancer Drug Screen. Data for the cln2 rad14 strain (AID 165);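 also: 0% = growth equal to vehicle treated cultures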; conditions: S. cerevisiae cln2 rad14 strain, stronger effect = higher value
Method in brief: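 Strain: cln2 rad14 yeast, altered in cell cycle control and DNA damage repair. Read-out: growth inhibition vs vehicle.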

[10] = NCI Yeast Anticancer Drug Screen. Data for the bub3 strain (AID 167); conditions: S. cerevisiae bub3 mutant strain, stronger effect = higher value
Method in brief: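 Compounds were applied to a genetically altered yeast strain carrying a cell-cycle control defect. Growth inhibition was scored against vehicle-treated controls.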

[11] = NCI Yeast Anticancer Drug Screen. Data for the wt2 strain (AID 169);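 also: 0% = growth of vehicle-treated yeast cultures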; conditions: S. cerevisiae wt2 strain growth inhibition, stronger effect = higher value
Method in brief: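 Growth of compound-treated yeast is measured and expressed as inhibition relative to vehicle-only controls.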

[12] = NCI Yeast Anticancer Drug Screen. Data for the mlh1 strain (AID 171);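 also: 0% = growth of vehicle-treated control cultures of the same strain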; conditions: S. cerevisiae mlh1 strain growth inhibition, stronger effect = higher value
Method in brief: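 Test agents were incubated with yeast bearing a defined DNA damage repair or cell cycle control alteration; values are growth inhibition normalised to vehicle-treated cultures.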

[13] = NCI Yeast Anticancer Drug Screen. Data for the sgs1 strain (AID 173);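 also: 0% = growth of vehicle-only control cultures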; conditions: S. cerevisiae sgs1 mutant, stronger effect = higher value
Method in brief: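 Strain with an altered DNA repair or cell cycle pathway exposed to compound. Growth then measured. Value = inhibition versus vehicle control.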

[14] = NCI Yeast Anticancer Drug Screen. Data for the rad18 strain (AID 177); conditions: S. cerevisiae rad18 mutant growth inhibition, stronger effect = higher value
Method in brief: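 DNA-repair-defective yeast; compound treatment; growth inhibition scored against vehicle.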

[15] = at 5.0 µM (retest, dose inferred, filed as 0.5)
[16] = at 50.0 µM (retest, dose inferred, filed as 5.0)

Measured: growth inhibition

[N-]=[N+]=C1C(Cl)=C(Cl)C(Cl)=C1Cl
active: [1]; at 33.0 µM 99% | [1]; at 100.0 µM 99% | [2]; at 33.0 µM 97% | [2]; at 100.0 µM 99% | [3]; at 33.0 µM 83% | [3]; at 100.0 µM 98% | [4]; at 33.0 µM 99% | [4]; [16] 96% | [4]; at 50.0 µM 99% | [4]; at 100.0 µM 99% | [5]; at 33.0 µM 99% | [5]; [16] 98% | [5]; at 50.0 µM 99.5% | [5]; at 100.0 µM 99% | [6]; at 33.0 µM 99% | [6]; at 100.0 µM 99% | [7]; [16] 95% | [7]; at 50.0 µM 99.2% | [8]; at 33.0 µM 99% | [8]; at 100.0 µM 99% | [9]; [16] 97% | [9]; at 50.0 µM 98.8% | [10]; at 33.0 µM 98% | [10]; [16] 97% | [10]; at 50.0 µM 99% | [10]; at 100.0 µM 99% | [11]; at 33.0 µM 99% | [11]; at 100.0 µM 99% | [12]; at 33.0 µM 99% | [12]; at 100.0 µM 99% | [13]; at 33.0 µM 99% | [13]; at 100.0 µM 99% | [14]; at 33.0 µM 98% | [14]; at 100.0 µM 99%
inactive: [1]; at 1.2 µM -1% | [1]; at 3.7 µM 17% | [1]; at 11.0 µM 63% | [2]; at 1.2 µM -3% | [2]; at 3.7 µM -2% | [2]; at 11.0 µM 44% | [3]; at 1.2 µM 1% | [3]; at 3.7 µM 6% | [3]; at 11.0 µM 32% | [4]; at 1.2 µM 6% | [4]; at 3.7 µM 8% | [4]; [15] 62% | [4]; at 11.0 µM 65% | [5]; at 1.2 µM 1% | [5]; at 3.7 µM 2% | [5]; [15] 15% | [5]; at 11.0 µM 59% | [6]; at 1.2 µM 1% | [6]; at 3.7 µM 5% | [6]; at 11.0 µM 44% | [7]; [15] 20% | [8]; at 1.2 µM -2% | [8]; at 3.7 µM 2% | [8]; at 11.0 µM 50% | [9]; [15] -6% | [10]; at 1.2 µM -8% | [10]; at 3.7 µM 1% | [10]; [15] 11% | [10]; at 11.0 µM 62% | [11]; at 1.2 µM 0% | [11]; at 3.7 µM 0% | [11]; at 11.0 µM 48% | [12]; at 1.2 µM 6% | [12]; at 3.7 µM -1% | [12]; at 11.0 µM 48% | [13]; at 1.2 µM -1% | [13]; at 3.7 µM 19% | [13]; at 11.0 µM 64% | [14]; at 1.2 µM 3% | [14]; at 3.7 µM 13% | [14]; at 11.0 µM 62%

Source: PubChem BioAssay (NCI)
